Results filed as inconclusive are left out. Calls of active or inactive are those of the source. The call rests on the fitted dose curve; in most records, active means well fitted inhibition curve with a large enough effect in the polarisation, with a control signal flat (not every such curve was filed as active); inconclusive means small, poorly fitted or top-dose-only effect, or effect the other way, or a change in a side signal; inactive means no such curve, though single readings can be large or run the other way; the % refers to the polarisation.
target: Menin (Homo sapiens) (UniProt O00255); assay: Confirmation of Inhibitors Targeting the Menin-MLL Interaction in MLL Related Leukemias: Competition With Fluorescein Labeled MLL-derived Peptide; settings: Fluorescence polarization, fluorescein-MLL peptide displacement from menin; series mostly up to 100 µM; activity change, negative = inhibition: at the top concentration
On the % scale 0 is the no-effect control and ±100 the full control effect.

Menin (Homo sapiens), sequence (O00255 whole entry, looked up): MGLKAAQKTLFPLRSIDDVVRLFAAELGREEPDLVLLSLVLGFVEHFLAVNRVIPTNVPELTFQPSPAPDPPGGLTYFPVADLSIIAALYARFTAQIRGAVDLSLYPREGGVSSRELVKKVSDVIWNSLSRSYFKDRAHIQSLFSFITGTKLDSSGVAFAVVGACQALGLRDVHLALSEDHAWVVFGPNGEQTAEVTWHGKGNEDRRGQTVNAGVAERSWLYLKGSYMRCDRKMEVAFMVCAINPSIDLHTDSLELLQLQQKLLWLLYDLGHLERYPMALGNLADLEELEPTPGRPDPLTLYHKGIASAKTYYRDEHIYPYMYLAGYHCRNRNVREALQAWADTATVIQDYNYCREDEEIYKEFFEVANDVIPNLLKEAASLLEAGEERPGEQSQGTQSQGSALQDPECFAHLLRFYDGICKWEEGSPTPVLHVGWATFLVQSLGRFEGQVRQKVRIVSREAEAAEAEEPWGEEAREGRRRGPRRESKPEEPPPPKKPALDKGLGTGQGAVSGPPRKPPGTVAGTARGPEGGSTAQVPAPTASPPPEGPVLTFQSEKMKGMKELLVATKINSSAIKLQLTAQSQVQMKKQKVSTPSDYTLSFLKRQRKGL

Q: Which “activity change, negative = inhibition” value does the source give for O=C(NC(=S)Nc1ccccc1)c1cc(-c2ccccc2)nc2ccccc12 here?
A: The value was -1.95% [at 288 µM] (inactive).

Q: Which “activity change, negative = inhibition” value does the source give for Cc1cc(C)c2c(=O)cc(C(=O)NCc3ccccc3)oc2c1 here?
A: The value was 2.6% [at 288 µM] (inactive).

Q: For O=c1oc2c(O)c(O)cc3c(=O)oc4c(O)c(O)cc1c4c23, which “activity change, negative = inhibition” value is on record?
A: Its value is -10.6% (inactive).

Q: With CCOc1ccc2c(c1)C(NC(C)=O)C(=O)N2CCN1CCOCC1 (centres undefined) as the molecule, how does the “activity change, negative = inhibition” value read?
A: Its value is -25.5% (inactive).

Q: How did the “activity change, negative = inhibition” value turn out when CCN(CC)c1nc(-c2ccc(C(=O)NN)cc2)nc(-c2ccc(C(=O)NN)cc2)n1 was run?
A: The value was -6.99% [at 288 µM] (inactive).

Q: With O=C(Nc1ccc2ccccc2c1)c1cn(-c2ccccc2)nc1-c1cccs1 as the molecule, how does the “activity change, negative = inhibition” value read?
A: Its value is -8.29% (inactive).

Q: For N#Cc1ccc(Cl)cc1NC(=O)CNCc1cccs1, which “activity change, negative = inhibition” value is on record?
A: The value was -3.53% (inactive).

Q: With Cc1ccc(C#CC(C)(O)C(C)(C)C)cn1 (centres undefined) as the molecule, how does the “activity change, negative = inhibition” value read?
A: The value was -0.647% (inactive).

Q: For O=C(CS)Nc1ccc2ccccc2c1, which “activity change, negative = inhibition” value is on record?
A: Its value is -23% (inactive).

Q: With Cc1ccc(-c2cc(C(=O)Nc3cc(C)ccc3O)no2)cc1 as the molecule, how does the “activity change, negative = inhibition” value read?
A: Its value is -2.22% (inactive).

Q: How did the “activity change, negative = inhibition” value turn out when CC(=O)N1c2ccccc2C2(O)N=C(C)SC12 (centres undefined) was run?
A: Its value is -1.79% [at 288 µM] (inactive).

Q: For COc1cc(SC)ccc1C(=O)Nc1cccc(C2OCCCO2)c1, which “activity change, negative = inhibition” value is on record?
A: Its value is -4.55% [at 288 µM] (inactive).

Q: How did the “activity change, negative = inhibition” value turn out when CC(=O)Nc1ccc(-c2cc3ccccc3o2)cc1 was run?
A: The value was -1.48% (inactive).

Q: O=C(Nc1nnc(SCc2ccc(F)cc2)s1)c1ccc2c(c1)C(=O)N(c1ccccc1Cl)C2=O was tested. Which “activity change, negative = inhibition” value did it give?
A: The value was -9.5% [at 288 µM] (inactive).

Q: Which “activity change, negative = inhibition” value does the source give for COc1ccc(N(CC(=O)NC2CC3CCC2C3)S(=O)(=O)c2ccc(C)cc2)cc1OC (centres undefined) here?
A: Its value is 8.09% (inactive).

Q: With CN(C)c1ccc(N=Nc2ccc(C(=O)O)cc2)cc1 as the molecule, how does the “activity change, negative = inhibition” value read?
A: Its value is 3.8% (inactive).

Q: How did the “activity change, negative = inhibition” value turn out when CCc1ccc(NC(=O)CSc2nc(O)cc(=O)n2C2CCCC2)cc1 was run?
A: Its value is -11.7% (inactive).

Q: Which “activity change, negative = inhibition” value does the source give for CC(c1ccccc1)c1nnc(NC(=O)Nc2ccccc2F)s1 (centres undefined) here?
A: The value was 0.65% [at 288 µM] (inactive).

Q: CCOC(=O)N1CCN(CC(=O)N2c3ccccc3Sc3ccccc32)CC1 was tested. Which “activity change, negative = inhibition” value did it give?
A: The value was 8.87% (inactive).

Q: With CCn1cnc2c1c(=O)n(CC(=O)O)c(=O)n2Cc1ccccc1 as the molecule, how does the “activity change, negative = inhibition” value read?
A: The value was -2.36% [at 288 µM] (inactive).

Q: For COc1ccc(N(C(=O)c2ccncc2)S(=O)(=O)c2ccc(Cl)cc2)cc1, which “activity change, negative = inhibition” value is on record?
A: Its value is -1.48% (inactive).

Q: How did the “activity change, negative = inhibition” value turn out when Cc1ccc(C)n1-c1ccc(N(C)C)cc1 was run?
A: Its value is -7.52% (inactive).

Q: With O=C(O)c1cc(S(=O)(=O)O)cc(Nc2c3ccccc3nc3ccccc23)c1O as the molecule, how does the “activity change, negative = inhibition” value read?
A: The value was -0.894% [at 288 µM] (inactive).

Q: CN(C)/C=C(/C(=O)c1ccc(Cl)cc1)S(=O)(=O)c1ccc(Cl)cc1 was tested. Which “activity change, negative = inhibition” value did it give?
A: Its value is 2.27% [at 288 µM] (inactive).

Q: For COc1ccc(-c2csc(NC(=S)NC(=O)/C=C/c3ccc(C(C)C)cc3)n2)cc1OC, which “activity change, negative = inhibition” value is on record?
A: Its value is -4.13% (inactive).

Q: How did the “activity change, negative = inhibition” value turn out when O=C(CSc1nnc(-c2c[nH]c3ccccc23)o1)c1ccc(-c2ccccc2)cc1 was run?
A: Its value is 3.72% (inactive).

Q: How did the “activity change, negative = inhibition” value turn out when O=C1C(Cl)=C(NCCN2CCOCC2)C(=O)c2ncccc21 was run?
A: Its value is 3.66% [at 288 µM] (inactive).

Q: COc1ccc(Cn2nnnc2C(c2ccccc2)N2CCN(C3CCCC3)CC2)cc1 (centres undefined) was tested. Which “activity change, negative = inhibition” value did it give?
A: Its value is -3.94% (inactive).

Q: With CCCN(CCC)CCCNC(=S)Nc1ccc2nc(N3CCCC3)cc(C)c2c1 as the molecule, how does the “activity change, negative = inhibition” value read?
A: Its value is -6.49% (inactive).

Q: For COc1ccccc1CC(=O)Nc1ccc(-c2noc(COc3ccc(Br)cc3)n2)cc1, which “activity change, negative = inhibition” value is on record?
A: Its value is 11.3% (inactive).

Q: How did the “activity change, negative = inhibition” value turn out when COC(=O)C1[C@H]2SC(C)(C)C(C(=O)OC)N2C(=O)N1Cc1nc2ccccc2s1 (some centres undefined) was run?
A: Its value is -3.37% (inactive).

Q: For CN1CCN(CC(=O)Nc2ccc(S(=O)(=O)N(C)C)cc2)CC1, which “activity change, negative = inhibition” value is on record?
A: Its value is 2.22% (inactive).

Q: With CC(C)Cc1cc(C(=O)NCCCN2CCOCC2)no1 as the molecule, how does the “activity change, negative = inhibition” value read?
A: The value was -12.7% (inactive).

Q: For C=C1CCC[C@]2(C)C[C@H]3OC(=O)C(CNCCN(CC)CC)[C@H]3CC12 (some centres undefined), which “activity change, negative = inhibition” value is on record?
A: Its value is -4.69% (inactive).

Reference: PubChem BioAssay AID2783 (National Center for Advancing Translational Sciences (NCATS), 2010)
